Data taken from PubChem BioAssay AID1619 (SRMLSC, 2009).
In all, about 220,000 compounds went through this assay and about 830 (0.38%) were called active.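 Rule for the calls: active = compound inhibiting the enzyme by more than half at any dose during confirmatory dose-response retesting; inconclusive = strong single-dose inhibitors picked by rank but not retested; inactive = the rest.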 Only a sample is shown. Results with a measured potency or affinity are listed apart.

These compounds were tested against Leucine aminopeptidase (Plasmodium falciparum (isolate 3D7)) (UniProt Q8IL11) (assay: P. falciparum M17LAP inhibitors, primary screen, biochemical, fluorogenic H-Leu-NHMec substrate, 1536-well (AID 1619;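 note: plate controls were full reaction with DMSO carrier for no effect and no enzyme background for full effect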)). Details: recombinant M17LAP, H-Leu-NHMec fluorogenic kinetic assay; at 30 µM; hits give high values.
Leucine aminopeptidase (Plasmodium falciparum (isolate 3D7)), sequence (Q8IL11 whole entry, looked up): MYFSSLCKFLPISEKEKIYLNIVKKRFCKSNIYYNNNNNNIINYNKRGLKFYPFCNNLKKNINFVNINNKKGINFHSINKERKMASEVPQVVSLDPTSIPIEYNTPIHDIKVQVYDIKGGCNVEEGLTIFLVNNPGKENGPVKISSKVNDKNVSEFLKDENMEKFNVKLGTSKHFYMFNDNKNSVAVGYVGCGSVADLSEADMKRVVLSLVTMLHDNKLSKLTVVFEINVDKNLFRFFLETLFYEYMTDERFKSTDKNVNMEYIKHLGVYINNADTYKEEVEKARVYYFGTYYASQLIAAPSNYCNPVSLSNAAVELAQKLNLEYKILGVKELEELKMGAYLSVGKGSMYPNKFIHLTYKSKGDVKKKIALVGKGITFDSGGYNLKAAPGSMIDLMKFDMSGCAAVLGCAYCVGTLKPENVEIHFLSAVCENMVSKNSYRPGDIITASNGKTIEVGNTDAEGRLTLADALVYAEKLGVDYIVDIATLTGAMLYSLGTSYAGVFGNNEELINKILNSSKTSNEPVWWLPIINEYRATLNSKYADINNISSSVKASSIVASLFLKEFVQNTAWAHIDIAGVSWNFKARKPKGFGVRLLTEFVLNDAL

inhibition, inactive:
CCOC(=O)C[N+](C)(C)CCOC1CC2CCC1(C)C2(C)C (stereo not drawn) 3.08%, O=C(c1cnn2c(C(F)(F)F)cc(-c3ccc4c(c3)OCO4)nc12)N1CCCCC1 6.7%, O=C(NCCC1=CCCCC1)C1CCN(C(=O)Cc2ccccc2)CC1 6.09%, O=C(CSc1n[nH]c(-c2cccs2)n1)N1CCCc2ccccc21 1.29%, Fc1ccc(CNc2nc3ccccc3n3cnnc23)cc1 -2.38%, CCOC(=O)C1CN(S(=O)(=O)c2ccccc2)CCN1S(=O)(=O)c1ccccc1 (stereo not drawn) -13.2%, CCCCCn1c(CNC(=O)COC)nc2ccccc21 -1.06%, CN(CC(=O)Nc1ccc(N2CCOCC2)cc1)CC(=O)Nc1cccc(C#N)c1 17.1%, Cc1ccc(C(=O)CSc2n[nH]c(C)n2)cc1 46.4%, CC(C)(C)c1ccc(C(=O)CSc2nc3ccccc3c(=O)[nH]2)cc1 9.78%, Cc1nc(SCC(=O)c2ccc(F)cc2)n[nH]1 19.2%, CC(C)Oc1ccc(C(CC(=O)O)NC(=O)C(Sc2ccccc2)c2ccccc2)cc1 (stereo not drawn) 19.5%, CC(C)Oc1ccc(C(CC(=O)O)NC(=O)C2CCCCC2)cc1 (stereo not drawn) 4.14%, CC(C)(C)c1ccc(C(=O)CSc2n[nH]c(=O)[nH]c2=O)cc1 -4.96%, O=C(CCC(=O)Nc1ccccc1)NNC(=O)c1ccccc1Cl -1.79%, CCCN1Cc2cccc(C(=O)Nc3ccc(C)cc3)c2C1=O -1.02%, COCCNC(=S)N1CCC(Cc2ccccc2)CC1 1.83%, CC(=O)Nc1ccc(Sc2ccccc2C(=O)O)cc1 6.89%, CCOC(=O)C1CCCN(C(=O)c2cc(Nc3ccc(OC)cc3OC)nc3ccccc23)C1 (stereo not drawn) -1.02%, O=C(NCCc1ccc(S(=O)(=O)N2CCCC2)cc1)c1cccs1 22.4%, O=C(CSc1nnc(CNC(=O)c2ccco2)o1)Nc1ccccc1 21.5%, O=C1NC(=S)S/C1=C\c1cc2ccccc2nc1N1CCCCC1 8.4%, COc1ccc2nc(N3CCCCC3)c(/C=C3\SC(=S)NC3=O)cc2c1 15.3%, O=C(CSCc1ccccc1Br)N/N=C/c1ccc(OCC(=O)N2CCCCC2)cc1 9.49%, O=C1NC2(CCCCC2)C(=O)N1/N=C/c1ccccc1Br -1.17%, CCCc1nc2ccccc2c(=O)n1/N=C/c1ccccc1O -13.5%, CCCc1nc2ccccc2c(=O)n1/N=C/c1ccc(O)cc1 -6.52%, Cc1ccc(-c2ccc(NC(=O)C3C4C=CC(C4)C3C(=O)O)cc2)o1 (stereo not drawn) 51.5%, Cc1ccc(-c2cccc(NC(=O)C3C(C(=O)O)[C@@H]4C=C[C@H]3C4)c2)o1 (stereo partly drawn) 22.7%, CCOC(=O)C/C(C)=N/NC(=O)C1CC1(c1ccccc1)c1ccccc1 (stereo not drawn) -7.82%, Cc1cc(NC(=O)c2ccc(NC(=O)C3CC3)cc2)no1 -1.13%, COc1ccc(Br)cc1CN(C)C(C)C(=O)Nc1cccc(C(C)=O)c1 (stereo not drawn) -4.69%, Cc1ccc(NC(=O)Cn2cc3c(n2)CCC(C)C3)cc1 (stereo not drawn) -7.43%, CC1CCc2nn(CC(=O)Nc3ccc(F)cc3F)cc2C1 (stereo not drawn) 6.54%, CC1CCN(S(=O)(=O)c2ccc3ncn(CC(=O)N(C)Cc4ccccc4)c(=O)c3c2)CC1 3.66%, COc1ccc(N2C(=O)CCC(C(=O)N3CCCCCC3)C2c2ccc(OC)c(OC)c2)cc1 (stereo not drawn) -1.54%, CCCCC(CC)C(=O)NCC(C)NC(=O)C(CC)CCCC (stereo not drawn) 2.99%, CCOc1ccc(C(=O)NCC(=O)OCC(=O)Nc2ccccc2OCC)cc1 0.01%, CC(OC(=O)Cc1coc2ccc3ccccc3c12)C(=O)Nc1ncc(Cl)cc1Cl (stereo not drawn) 5.82%, Cn1c(=O)[nH]c(=O)c2c1nc(NC1CCCCC1)n2CC(=O)NC1CCCCC1 10.2%, COc1cccc(NC(=O)CC2COc3ccccc3O2)c1 (stereo not drawn) 7.49%, COc1ccc(NC(=O)CCC2COc3ccccc3O2)c(OC)c1 (stereo not drawn) 11.9%, COc1cc(OC)c(OC)cc1NC(=O)CC1COc2ccccc2O1 (stereo not drawn) -17.5%, COc1ccc(C)cc1NC(=O)CC1COc2ccccc2O1 (stereo not drawn) 4.49%, FC(F)(F)c1ccccc1NC(=S)N1CCN(c2ccccn2)CC1 1.6%, Oc1cc(Cc2ccccc2)cnc1CN1CCOCC1 -3.17%, CCCCCOP(=O)(c1ccccc1)c1ccccc1 -7.38%, CCc1ccc(-n2c(SCC(=O)N3Cc4ccccc4CC3C(=O)O)nnc2-c2ccncc2)cc1 (stereo not drawn) -6.38%, CC(c1ccon1)N(C)Cc1c(C(=O)N(C)Cc2ccccc2)nc2ccccn12 (stereo not drawn) 11.8%, Cc1cc(C(=O)CSc2cccc[n+]2[O-])c(C)n1-c1ccc(Br)cc1 1.39%, CCN1c2ccccc2-c2nc3ccccc3n2C1c1cccnc1 (stereo not drawn) -45%, O=C(COC(=O)CCC(=O)c1ccc(Cl)cc1)NC1CC1 10.9%, O=C(c1ccccc1Cl)N1CCn2c1nc1ccccc12 24.5%, CCOCCCn1c(SCC(=O)Nc2cc(C(C)(C)C)nn2-c2ccccc2)nc2ccccc2c1=O -8.18%, O=C1/C(=C/c2ccc([N+](=O)[O-])cc2)C=C(c2ccccc2)N1c1ccccc1 1.75%, O=C(O)c1cccc(N2C(=O)/C(=C/c3ccc([N+](=O)[O-])cc3)C=C2c2ccccc2)c1 31.6%, CCOC(=O)CC(=O)CSc1nc(C)cc(C)c1C#N -4.47%, COc1cc(NC(=O)c2cccc(C)c2)c(OC)cc1NC(=O)CN1CCOCC1 14.9%, Cc1ccccc1/C=C1\SC(=S)N(/N=C/c2cc([N+](=O)[O-])ccc2O)C1=O 15.5%, O=C(O)COc1ccccc1/C=C1\SC(=Nc2ccc(F)cc2)N(c2ccc(F)cc2)C1=O 2.19%, CN1C(=O)S/C(=C\c2ccccc2OCc2ccc(C(=O)O)cc2)C1=O 5.62%, O=C(O)COc1ccccc1/C=C1\SC(=S)N(c2cccnc2)C1=O 10.2%, Cc1cccc(C2c3[nH]c4ccccc4c3CCN2C(=O)c2cn(C)c3ccccc3c2=O)n1 (stereo not drawn) 8.5%, COCCCNC(=S)N/N=C/c1ccccc1O 19.4%, O=C(CSC1=NCCN1)Nc1cccc(C(F)(F)F)c1 -6.47%, O=C(O)CCCC(=O)Nc1cccc(C(F)(F)F)c1 24.8%, CCc1ccc(NC(=O)CSc2nnc(CC)c(CC)n2)cc1 29.2%, CNCC(=O)Nc1ccc(Cl)c(C(F)(F)F)c1 -1.94%, CCc1nnc(SCC(=O)Nc2ccccc2)nc1CC 21.8%, Cc1cc(C)nc(SCc2nnc(SCC(=O)Nc3ccc(Cl)c(C(F)(F)F)c3)o2)n1 10.2%, Cc1cc(C)nc(/N=C(\NC(=O)C(C)(C)C)Nc2ccc(F)cc2)n1 12.7%, CN(C)CCNC(=S)Nc1ccc(-c2nc3ccccc3[nH]2)cc1 18.8%, COc1ccc(-c2csc3nc(C)nc(N4CCN(c5ccc(C(C)=O)cc5)CC4)c23)cc1OC -3.5%, COCCSc1ccccc1C(=O)N1CCCC(C)C1 (stereo not drawn) -3.2%, CC(C)(C)C(=O)Nc1cccc(-c2ncon2)c1 1.81%, NS(=O)(=O)c1ccc(NC(=O)Cn2ncc3c2-c2ccccc2OC3)cc1 -1.22%, COc1ccc(OC)c(CNC(=O)Cc2c(C(=O)O)[nH]c3ccccc23)c1 28.4%, COc1cccc(CNC(=O)Cc2c(C(=O)O)[nH]c3ccccc23)c1 8.02%, Cc1ccc(NC(=O)C(=O)NCC2CCCO2)cc1C (stereo not drawn) -1.64%, COCc1nnc(NS(=O)(=O)c2ccc(C)cc2)s1 4.91%, COc1ccc(S(=O)(=O)Nc2nncs2)cc1 54.3%, COc1ccc(-c2cc(C(F)(F)F)c(C#N)c(SCC(=O)Nc3ccccc3C#N)n2)cc1 -5.46%, Cc1ccccc1NC(=O)CSc1nc(N)c(C#N)cc1C#N -1.94%, Cc1cc(C)c(C#N)c(SCC(=O)Nc2ccccc2C)n1 -11.6%, Cc1cc(C)c(C#N)c(SCC(=O)Nc2ccccc2C(N)=O)n1 -14.1%, COCc1cc(C)nc(SCC(=O)Nc2ccccc2C)c1C#N -1.72%, Cc1cc(C)c(C#N)c(SCC(=O)Nc2ccc3c(c2)OCO3)n1 2.63%, Cc1nc(SCC(=O)Nc2ccc(F)cc2)c(C#N)c(C)c1CC(=O)c1ccc(Br)cc1 -7.6%, Cc1ccc(C)c(NC(=O)CSc2nc(C)cc(C)c2C#N)c1 11.2%, O=C(NCCc1c[nH]c2ccccc12)/C(=C/c1cccnc1)NC(=O)c1cccs1 7.81%, Cc1ccc(NC(=O)CCCN2C(=S)NC(C)(C)CC2C)cc1 (stereo not drawn) 4.19%, CCCN(c1nc(C)cc(OC)n1)S(=O)(=O)c1ccccc1 -8.31%, N#CC1=C(N)Oc2n[nH]c(-c3cccs3)c2C1c1cccnc1 (stereo not drawn) 24.1%, Cc1cc(-c2[nH]nc3c2C(c2ccsc2)C(C#N)=C(N)O3)c(C)s1 (stereo not drawn) 45.6%, N#CC1=C(N)Oc2n[nH]c(-c3ccncc3)c2C1c1ccsc1 (stereo not drawn) 27.9%, COc1ccc(-c2[nH]nc3c2C(c2ccsc2)C(C#N)=C(N)O3)cc1 (stereo not drawn) 72.1%, CCOc1ccc(-c2[nH]nc3c2C(c2cccnc2)C(C#N)=C(N)O3)cc1 (stereo not drawn) 24.6%, Cc1cc(-c2[nH]nc3c2C(c2ccc(Cl)cc2)C(C#N)=C(N)O3)c(C)s1 (stereo not drawn) 23.3%
